# Only some compounds are listed: those with a hit (about 2.5% of all), similar ones and a draw of the others.
# D2 PAM-1 – potentiates the human D2 dopamine receptor allosterically. P14416. potentiation, % (test concentration not listed). 0.23% of 360,000 active. DiscoveRx D2 beta-arrestin cells, luminescence, 90 min; 100% = 57 uM dopamine signal. AID 624464; in the data active = potentiation above about 50%; inconclusive = mostly about 30% to 49%
# Target sequence (P14416 whole entry, looked up): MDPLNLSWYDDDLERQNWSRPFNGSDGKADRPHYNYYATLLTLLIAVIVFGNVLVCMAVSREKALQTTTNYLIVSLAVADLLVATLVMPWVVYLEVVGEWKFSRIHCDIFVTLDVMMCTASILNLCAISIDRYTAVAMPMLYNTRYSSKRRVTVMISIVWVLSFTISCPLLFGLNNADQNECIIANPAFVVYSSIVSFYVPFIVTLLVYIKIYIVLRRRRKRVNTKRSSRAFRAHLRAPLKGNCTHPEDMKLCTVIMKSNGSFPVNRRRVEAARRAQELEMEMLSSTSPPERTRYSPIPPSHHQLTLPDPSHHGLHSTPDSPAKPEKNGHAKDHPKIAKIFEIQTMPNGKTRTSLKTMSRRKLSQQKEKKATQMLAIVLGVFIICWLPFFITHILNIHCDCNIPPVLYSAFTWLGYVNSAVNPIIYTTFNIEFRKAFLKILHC
#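 PathHunter D2 cells, attached overnight at 37 deg C, received compound in DMSO plus dopamine at EC20 (50 nM final) for 90 min at 37 deg C. Beta-arrestin recruitment was read as luminescence after 1 h with detection reagent at ambient temperature.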
# D2 PAM-2 – positively modulates the human D2 dopamine receptor allosterically; potentiation, % at 10 µM; P14416; 0.34% of 340,000 active; AID 485347; HEK293 T-REx D2, calcium flux, EC20 dopamine potentiation;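 active = potentiation over 3 SD above the plate norm, cut at about 30% in these data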
#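 Potentiation of an EC20 dopamine calcium response is measured in a force-coupled, tetracycline-inducible Hek293 Trex D2 line. Compound-only kinetic reads over 180 s flag agonists before dopamine addition.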
# D2 antag – antagonizes the human D2 dopamine receptor; P14416; HEK293 TREx D2 cells, calcium flux, dopamine EC80; inhibition, % at 10 µM; 2% of 340,000 active; AID 485344; in the data active = inhibition above about 30%; inactive = below that, where a call was filed
#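 Read-out: kinetic calcium fluorescence (1 cycle/s) in inducible HEK293 T-REx D2 cells after an EC80 dopamine addition that followed 180 s compound preincubation. Loss of the dopamine response indicates antagonism.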
# Apoferritin bind – candidate novel general anesthetic via apoferritin binding. P02791. apoferritin/1-aminoanthracene competitive binding, fluorescence. Potency, µM (top dose mostly 77.5 µM), hits mostly inhibitors. 0.074% of 350,000 active. AID 485281; active = well fitted inhibition curve with a large enough effect; inconclusive = small, poorly fitted or top-dose-only effect; inactive = no such curve, though single readings can be large or run the other way; note: nearly all actives have a fitted effect of over 20% in size
# Target sequence (P02791 2-175 limits assumed): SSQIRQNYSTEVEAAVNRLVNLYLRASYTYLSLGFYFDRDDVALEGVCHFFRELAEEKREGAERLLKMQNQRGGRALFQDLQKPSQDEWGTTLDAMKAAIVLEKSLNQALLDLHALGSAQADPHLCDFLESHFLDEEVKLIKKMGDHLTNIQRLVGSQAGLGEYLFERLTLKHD
#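 10 uM apoferritin + 50% sat. 1-AMA, PBS; cpd 10 min RT; Ex380/Em535 endpoint; normalized to free probe vs complex; 4-param Hill fit; propofol titration as pos. ctrl.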
# D2 ag-1 – activates the human D2 dopamine receptor | P14416 | DiscoveRx PathHunter D2 beta-arrestin, luminescence, 90 min; 100% = 57 uM dopamine signal | activation, % (no concentration beside the values) | 0.084% of 360,000 active | AID 624465; in the data active = activation above about 40%; inconclusive = between about 15% and that limit
#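 Agonist mode: compounds alone added to overnight-plated D2 PathHunter cells for 90 min at 37 C, with 57 uM final dopamine (EC100) defining full response. Beta-arrestin recruitment detected by chemiluminescent reagent, read after 1 h at ambient temperature.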
# D2 ag-2 – activates the human D2 dopamine receptor; P14416; HEK293 T-REx D2 cells, calcium flux agonist mode; activation, % at 2 µM; 0.53% of 340,000 active; AID 485358;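 active = activation over 3 SD above normal in the single-dose calcium agonist read, cut at about 30% in these data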
#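 Tetracycline-induced HEK293 T-REx cells with force-coupled D2 receptor, plated overnight at 30 C, loaded with no-wash calcium dye. After a 10 s baseline, compound was pin-added and calcium flux read kinetically for 180 s; calcium rises flagged agonists.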
# Hits are given with their value; n = inactive; u = inconclusive; x = no result given.
SMILES,D2 PAM-1,D2 PAM-2,D2 antag,Apoferritin bind,D2 ag-1,D2 ag-2
N#CC1(NC(=O)COC(=O)c2ncc(Cl)c(Cl)c2Cl)CCCCC1,n,n,n,x,n,n
CC(NS(=O)(=O)c1ccc(OCC(=O)N2CCOCC2)cc1)c1ccccc1 (stereo unspecified),n,n,31,n,n,n
Nc1c(C(=O)c2ccc(Br)s2)oc2ccccc12,n,n,45,n,n,n
CC1CCN(CCCOc2ccc(OCc3ccccc3)cc2)CC1,n,n,n,u,n,n
O=C(c1cncc(Br)c1)N1CCN(S(=O)(=O)c2ccccc2C(F)(F)F)CC1,n,n,40,n,n,n
O=C1[C@H]2[C@@H](c3ccc(F)cc3)N3C(=O)N(c4cccc(F)c4)C(=O)[C@@]3(Cc3ccccc3)[C@H]2C(=O)N1C1CCCCC1,n,n,n,x,n,n
COCCNC(=O)c1ccc2c(=O)n(Cc3ccco3)c(SCC(=O)NC3CCCCC3)nc2c1,n,n,n,n,n,n
O=C(COC(=O)CNC(=O)c1ccccc1)Nc1ccc(F)c([N+](=O)[O-])c1,n,n,34,u,n,n
O=C(/C=C/c1ccccc1)NC1CC2CCCC(C1)N2Cc1ccccc1 (stereo unspecified),x,n,88,n,x,n
Nn1c(SCC(=O)N2CCCCC2)nnc1-c1ccncc1,n,n,n,n,n,n
COc1cccc(N2C(=O)C(c3ccccc3)=C(c3nc4ccccc4s3)C2NC(C)=O)c1 (stereo unspecified),n,n,n,n,n,n
O=C(c1ccccc1Cl)N1CCN(Cc2ccc3c(c2)OCO3)CC1,n,n,n,n,n,n
O=C(COC(=O)c1ccc(O)cc1)Nc1ccc(OC(F)F)cc1,n,n,32,n,n,n
CCOC(=O)C1CCN(Cc2nc(-c3ccc(OC)c(OC)c3)no2)CC1,n,n,n,n,n,n
O=C(CCCCn1c(=O)[nH]c2ccsc2c1=O)N1CCN(c2cccc(C(F)(F)F)c2)CC1,x,n,x,n,x,n
COC(=O)c1c(CSc2cccc(C)c2)noc1C(=O)NCc1ccco1,n,n,n,u,n,n
O=C(c1ccc(Br)s1)N1CCN(Cc2ccc3c(c2)OCO3)CC1,n,n,78,n,n,n
CC(=O)C1=C(O)C(=O)N(c2ccc(Br)cn2)C1c1ccccc1[N+](=O)[O-] (stereo unspecified),n,n,31.2,n,n,n
O=C(COC(=O)/C=C/c1ccc(S(=O)(=O)N2CCOCC2)cc1)NCc1ccc(Cl)cc1,n,n,47,n,n,n
CN(c1ccc(C(=O)NCc2ccccn2)cc1)S(=O)(=O)c1ccc(Cl)cc1,n,n,n,n,n,n
O=C1CC(N2CCN(c3cccc(C(F)(F)F)c3)CC2)C(=O)N1c1ccccc1F (stereo unspecified),n,n,32.7,u,n,n
CC(C)NC(=O)COc1coc(CN2CCN(C(=O)c3ccco3)CC2)cc1=O,n,n,50,x,n,n
Cc1cc(C(=O)CSc2nc3ccccc3c(=O)[nH]2)c(C)n1C,n,39,n,n,n,n
Cc1cccc(NC(=S)NC2CC3CCC(C2)N3Cc2ccco2)c1 (stereo unspecified),n,n,39,n,n,n
CN(C)CCNC(=O)c1cc2c(=O)n(C)c3ccccc3c2n1C,n,33,n,n,n,n
SMILES,D2 PAM-1,D2 PAM-2,D2 antag,Apoferritin bind,D2 ag-1,D2 ag-2
COc1cccc(NC(=O)C2CCN(S(=O)(=O)c3ccc4c(c3)CC(C)N4C(C)=O)CC2)c1 (stereo unspecified),n,n,n,n,n,n
O=C(CN1CCc2ccccc2C1)Nc1ccccc1N1CCCCCC1,n,n,n,n,n,n
CN(C(=S)Nc1ccc(Oc2ccccc2)cc1)c1ccc(O)cc1,82,n,n,n,u,n
O=[N+]([O-])c1ccc(NC2CCN(Cc3ccccc3)CC2)c([N+](=O)[O-])c1,n,n,n,u,n,n
Cc1cc(C)c(NC(=O)CN2CCN(C)CC2)c(C)c1,n,n,n,n,n,n
Cn1c(-c2ccc(Br)cc2)cnc1NCc1cccnc1,n,n,43,n,n,n
CC1CCCN(c2nc3c(c(=O)n(C)c(=O)n3C)n2CCSc2nc3ccccc3o2)C1 (stereo unspecified),n,30,n,n,n,n
O=[N+]([O-])c1ccc(-c2ccc(S(=O)(=O)NCCN3CCCC3)cc2)cc1,n,x,x,n,n,x
COc1ccc(C(=O)NCCc2ccccc2)cc1OC,n,n,n,n,n,n
OC(CN1CCN(c2cccc(Cl)c2)CC1)c1ccc(F)cc1 (stereo unspecified),n,n,n,n,n,n
COC(=O)c1ccc(/C=C(\C#N)C(=O)NC(C)c2ccccc2)cc1 (stereo unspecified),n,n,n,n,n,n
Brc1ccc(-c2noc(CCc3ccccc3)n2)cc1,n,x,x,x,n,x
Nc1ccccc1Nc1c(F)c(F)nc(F)c1Cl,n,n,n,n,n,n
CC1(C)CC(=O)C2=C(C1)OC(N)=C(C#N)C2c1ccccc1[N+](=O)[O-] (stereo unspecified),n,n,n,n,n,n
CCCOc1cc(N(CC)CC)ccc1/C=C(/C#N)c1nc2ccc(C)cc2[nH]1,n,n,n,u,n,n
C=CCN1C(=O)/C(=C\c2ccc(Cl)cc2)N=C1SCC(=O)NCCC,n,n,n,n,n,n
CCN1CCN(C(=O)c2ccc(Sc3ccccc3Cl)c([N+](=O)[O-])c2)CC1,n,n,n,n,n,n
CCC(=O)Nc1ccc(Oc2ccc(NC(=O)CC)c(NC(=O)CC)c2)cc1,n,x,x,n,n,x
OCCN(CCO)c1nc(N2CCCCC2)c2nc(N(CCO)CCO)nc(N3CCCCC3)c2n1,n,n,n,n,n,41.9
CCOC(=O)c1c(C)[nH]c(N=Nc2ccc(C)cc2)c1C,n,n,n,u,n,n
O=C(Nc1ccn(-c2ccccc2)n1)c1ccc(Cl)cc1,n,n,63.3,n,n,n
CCc1ccc(N=C2NC(=O)/C(=C/c3cc(OC)c(OC)c(OC)c3)S2)cc1,n,n,n,u,n,n
COC(=O)NC1(C(F)(F)F)C(=O)NC(C)=C1C(=O)OC (stereo unspecified),n,39,n,n,n,n
COCc1ccc(CN2CCC(C(=O)Nc3cccc(-c4cccc(Cl)c4)c3)CC2)o1,n,n,33.5,n,n,n
O=C(O)c1nn(CCOc2ccccc2F)c(=O)c2ccccc12,n,32.6,n,n,n,n
CN(C)CCCCOc1ccc(Br)cc1Cl,n,n,n,n,n,n
CC(C)(CC(=O)NCc1ccc(Cl)cc1Cl)CC1=NS(=O)(=O)c2ccccc2N1,x,n,x,n,x,n
COc1ccc(Cl)cc1NC(=O)CSc1nnc(COc2ccccc2)n1C,n,n,42.8,u,n,n
COc1ccccc1N1CCN(CCN(C(=O)C2CCCCC2)c2ccccn2)CC1,n,n,70,x,n,n

# Assay outcomes deposited in PubChem BioAssay by National Center for Advancing Translational Sciences (NCATS).
